According to PubChem BioAssay (NCATS):
Records with an inconclusive call do not appear. A number with no mark means an inactive call. Calls of active or inactive are those of the source. Calls come from the whole dose curve; as a rule, active = well fitted cell-killing curve with a large enough effect; inconclusive = small, poorly fitted or top-dose-only effect, or effect the other way; inactive = no such curve, though single readings can be large or run the other way.

Assay: Cell Viability - LYMP2-004 (AID 966); note: nearly all actives have a fitted effect of over 65% in size
Conditions: LYMP2-004 lymphoblastoid cell viability, qHTS; series mostly up to 92.2 µM; activity change, negative = cytotoxicity: at the top concentration
Source text: NIH Chemical Genomics Center [NCGC]
NIH Molecular Libraries Screening Centers Network [MLSCN]
National Institutes of Environmental Health Sciences [NIEHS]
National Toxicology Program [NTP]
We have developed a 1536-well cell-based assay for quantitative high throughput screening (qHTS) against a number of cell lines to determine in vitro cytotoxicity of small molecules. This particular assay uses a human lymphoblastoid cell line (LYMP2-004) purchased from Coriell Institute for Medical Research.
NCGC Assay Protocol Summary:
The CellTiter-Glo luminescent cell viability assay (Promega) is a homogeneous method to measure the number of viable cells in culture. The end point readout of this assay is based on quantitation of intracellular ATP, an indicator of metabolic activity, using the luciferase reaction. Luciferase catalyzes the oxidation of beetle Luciferin to oxyluciferin and light in the presence of ATP. The luminescent signal is proportional to amount of ATP present.
Using the CellTiter-Glo luminescent cell viability assay, the amount of cellular ATP was measured in the lymphoblastoid cell line with complete culture medium following compound treatment for 24 hours. The assay was performed in opaque white Kalypsys 1536-well plates. In the screen, tetraoctylammonium bromide was used as positive control. Library compounds were measured for their ability to cause acute toxicity in the cell line, as reflected by a decrease in intracellular ATP levels, in a concentration-dependent manner. […] AC50 values were determined from concentration-response data modeled with the standard Hill equation.
qHTS protocol for CellTiter Glo lymphoblastoid cellular assay
[Step] [Parameter] [Value] [Description]
1. Reagent; 5 uL; 2500 lymphoblastoid cells/well
2. Time; 5 hr; 37 C incubation
4. Controls; 23 nL; Tetraoctylammonium bromide 6.4pM to 92 uM
5. Time; 24 hr; 37 C incubation
6. Reagent; 5 uL; CellTiter Glo reagent
7. Time; 30 min; Room Temperature
8. Detection; Luminescence; Viewlux plate reader
Keywords: cell viability, cytotoxicity, lymphoblastoid cell line, luminescence, NTPHTS, NTPHTS_NCGC, NIEHS, DSSTox, MLSMR, MLSCN, NIH Roadmap, qHTS, NCGC
Potency is the fitted concentration of half-maximal effect.

Row | Compound | activity change, negative = cytotoxicity [%] | Potency
1 | COc1ccc(N)c(OC)c1 | 9.89 | 
2 | CC(=O)OC(C)=O | 45.9 | 
3 | Cc1ccc2cccnc2c1 | 8.61 | 
4 | CCCCCCCCCCCCC1CO1 (stereo not given) | 13.5 | 
5 | Nc1cccc2c(=O)[nH][nH]c(=O)c12 | -1.04 | 
6 | CC(C)=CCl | 6.59 | 
7 | CC(=O)Nc1ccc(C)cc1 | 5.93 | 
8 | O=C(O)c1ccc(CO)o1 | 1.78 | 
9 | CCCCCCCCC/C=C/CC1CC(=O)OC1=O (stereo not given) | 12.8 | 
10 | O=Nc1ccc(NO)cc1 |  | 50.1 µM (active)
11 | CC1(N)CCC(C(C)(C)N)CC1 (stereo not given) | -9.92 | 
12 | CNC(=O)c1ccccc1 | 14.8 | 
13 | CC1=C(/C=C/C(C)=C/C=C/C(C)=C\C=O)C(C)(C)CCC1 |  | 31.6 µM (active)
14 | O=C(O[C@@H](C(=O)O)[C@@H](OC(=O)c1ccccc1)C(=O)O)c1ccccc1 | 3.35 | 
15 | O=C(O)c1cc(Cl)cc(Cl)c1 | -2.07 | 
16 | N#CC1(O)CCCCC1 | -0.686 | 
17 | FB(F)F | 1.95 | 
18 | O=C(O)c1ccc(Cl)cc1Cl | 12.6 | 
19 | c1ccsc1 | 4.25 | 
20 | O=C1OC(=O)c2cc([N+](=O)[O-])ccc21 | 11.6 | 

Row | Compound | activity change, negative = cytotoxicity [%] | Potency
21 | Nc1cc(Cl)c(N)c(Cl)c1 | 0.587 | 
22 | CC(C)CO | 5.32 | 
23 | C=CC(=O)NC(C)C | 0.692 | 
24 | COc1cccc2sc(N)nc12 | 26.8 | 
25 | CCCCC(CC)COCC1CO1 (stereo not given) | -24.7 | 
26 | ON=C1CCCCC1 | -4.67 | 
27 | Cc1cccc(Br)c1 | 11.7 | 
28 | Cc1cccc2ccccc12 | 3.99 | 
29 | CC(O)COC(C)(C)C (stereo not given) | -3.41 | 
30 | CC(C)C=O | 3.71 | 
31 | C[C@@H]1CC2(OC3C[C@@]4(C)C5=CC[C@H]6C(C)(C)C(O[C@@H]7OC[C@@H](O)[C@H](O)[C@H]7O)CC[C@@]67C[C@@]57CC[C@]4(C)C31)OC(O)C1(C)OC21 (stereo not given in full) | 12.9 | 
32 | O=[N+]([O-])c1ccc(NCCO)c(OCCO)c1 | 6.87 | 
33 | O=[N+]([O-])c1ccccc1CCO | 7.41 | 
34 | O=Cc1ccccc1Cl | -1.72 | 
35 | CC(=O)OC(C)C | 18.3 | 
36 | Nc1cc(Cl)c([N+](=O)[O-])cc1O | -15.9 | 
37 | Cc1c(N)cccc1N | 4.2 | 
38 | CNc1ccc([N+](=O)[O-])cc1 | 1.55 | 
39 | CCOc1cc(OCC)c(C(C)=O)cc1OCC | 9.69 | 
40 | C=C(C)C1CC=C(C)C(OC(C)=O)C1 (stereo not given) | 0.734 | 
